Results filed as inconclusive are left out. Activity calls are given as the source filed them. Unless noted, the call rests on the fitted dose curve; in most records, active means well fitted inhibition curve with a large enough effect; inconclusive means small, poorly fitted or top-dose-only effect; inactive means flat fitted curve, though single readings scatter.

The source of these data is PubChem BioAssay (NCATS).

Test [1] in a line: qHTS drug screen for cell cycle checkpoint inhibitors in PARPi-resistant BRCA-mutant ovarian cancer cell lines. (AID 1963452; calls by dose curve). Particulars: PEO1/OlaR viability, CellTiter-Glo luminescence, 96 h; for Z-AUC: stronger effect = lower value. The essentials:
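PEO1, PEO4 and PEO1/OlaR ovarian cancer cells, 600 per well, exposed 96 h at 37C to a dilution series. Viability read by CellTiter-Glo luminescence, normalized to DMSO and empty wells; activity summarized as Z-AUC.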
Background: qHTS replaces the single test concentration by a dilution series.

Test [2] can be described thus: qHTS profiling for inhibitors of Plasmodium falciparum proliferation (AID 504749). Further: nearly all actives have a fitted effect of over 60% in size.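 On activity, negative = inhibition: 0% = DMSO vehicle and full inhibition = artemisinin control.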 Particulars: P. falciparum in erythrocytes, SYBR Green DNA, 72 h. An outline of the steps:
(§1)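 P. falciparum-infected erythrocytes (0.3% parasitemia, 2.5% hematocrit final) were exposed to compounds for 72 h at 37 C in 5% CO2, then lysed with SYBR Green buffer overnight at room temperature; parasite DNA fluorescence was normalized to artemisinin and DMSO controls.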

Test [3] concerns 3D7. The test is described as above. Particulars: P. falciparum in erythrocytes, SYBR Green DNA, 72 h; series mostly up to 28.7 µM. The essentials:
as §1

Test [4] has as its system 7G8. Described as above. Particulars: P. falciparum in erythrocytes, SYBR Green DNA, 72 h; series mostly up to 28.7 µM. The essentials:
as §1

For test [5], the system named is AA1029. Described as above. Conditions: P. falciparum in erythrocytes, SYBR Green DNA, 72 h; series mostly up to 28.7 µM. An outline of the steps: as §1
Test [6] relates to AS120. Described as above. Particulars: P. falciparum in erythrocytes, SYBR Green DNA, 72 h; series mostly up to 28.7 µM. The essentials:
as §1

The mark [7] stands for this setting: measured here: PEO1 parental Z-AUC.
Setting [8] is: at 28.7 µM (top of the series), parasite line A.
[9] abbreviates: at 28.7 µM (top of the series), parasite line B.
Where [10] appears, read: at 12.8 µM (top of the series), parasite line A.
Where [11] appears, read: at 12.8 µM (top of the series), parasite line B.
Potency means the concentration at half of the fitted maximal effect.

With `Cc1c(-c2ccnn2C)cc(C(=O)NCc2ccc(S(C)(=O)=O)cn2)c(=O)n1-c1cccc(C(F)(F)F)c1`, the Z-AUC in test [1] is -0.519 (inactive); in test [1] (setting [7]), -0.353; in test [1] (measured here: PEO4 Z-AUC) it was -0.364.

Consider `CN(C)CCCN1c2ccccc2C(C)(C)c2ccccc21`, for which the activity, negative = inhibition in test [2] (setting [8]) was -5.82% (inactive); in test [2] (setting [9]), -11.4% (inactive). Moreover, the Potency result in test [3] is “inactive”.

With `Cc1nc2c(-c3cnc(N)nc3)nc(N3CCOCC3)nc2n1C(C)C`, the Potency in test [1] was 436 nM (active). For the same molecule, the Z-AUC was -1.56 in test [1] (setting [7]) and -1.63 in test [1] (measured here: PEO4 Z-AUC).

Regarding `CO[C@H](C(=O)[C@@H](O)[C@@H](C)O)C1Cc2cc3cc(O[C@H]4C[C@@H](O[C@H]5C[C@@H](O)[C@H](O)[C@@H](C)O5)[C@@H](O)[C@@H](C)O4)c(C)c(O)c3c(O)c2C(=O)[C@H]1O[C@H]1C[C@@H](O[C@H]2C[C@@H](O[C@H]3C[C@](C)(O)[C@H](O)[C@@H](C)O3)[C@H](O)[C@@H](C)O2)[C@H](O)[C@@H](C)O1` (stereo not given in full), the Potency in test [2] (parasite line A) was 112 nM (active); in test [2] (parasite line B) it was 251 nM (active); in test [3], 112 nM (active); in test [4], 44.7 nM (active); in test [5], 112 nM (active); in test [6] it was 141 nM (active).

With `Nc1c(N=Nc2ccc(-c3ccc(N=Nc4cc(S(=O)(=O)O)c5ccccc5c4N)cc3)cc2)cc(S(=O)(=O)O)c2ccccc12`, the values for the activity, negative = inhibition in test [2] (setting [8]) and in test [2] (setting [9]) were 6.43% (inactive) and -3.17% (inactive), respectively. Besides, the Potency result in test [3], in test [4], in test [5] and in test [6] was “inactive” in each case.

`COC(=O)C1=C(C#N)NC(C)=C(C(=O)OC(C)C)C1c1cccc([N+](=O)[O-])c1` (stereo not given): the Potency in test [2] (parasite line A) was 8910 nM (active); in test [2] (parasite line B), 11200 nM (active); in test [3] it was 8910 nM (active); in test [4] it was 10000 nM (active); in test [5], 11200 nM (active); in test [6], 8910 nM (active).

Regarding `IC(I)I`, the results for the activity, negative = inhibition in test [2] (setting [8]) and in test [2] (setting [9]) were 0.888% (inactive) and 2.57% (inactive), respectively. Also, the Potency entry in test [3], in test [4], in test [5] and in test [6] was “inactive” throughout.

On to `CCNC(=O)[C@@H]1CCCN1C(=O)[C@H](CCCN=C(N)N)NC(=O)[C@H](CC(C)C)NC(=O)[C@@H](Cc1c[nH]c2ccccc12)NC(=O)[C@H](Cc1ccc(O)cc1)NC(=O)[C@H](CO)NC(=O)[C@H](Cc1c[nH]c2ccccc12)NC(=O)[C@H](Cc1cnc[nH]1)NC(=O)[C@@H]1CCC(=O)N1`, for which the Potency in test [2] (parasite line A) was 4470 nM (active); in test [2] (parasite line B) it was 5620 nM (active); in test [3], 7080 nM (active); in test [4], 1120 nM (active); in test [5], 3160 nM (active); in test [6], 4470 nM (active).

For the molecule `Cc1ccccc1`, the activity, negative = inhibition in test [2] (setting [8]) is 1.71% (inactive); in test [2] (setting [9]), 0.119% (inactive). Further, the Potency entry in test [3], in test [4], in test [5] and in test [6] was “inactive” each time.

Take `CCCC(=O)O[C@]1(C(=O)CCl)[C@H](C)C[C@@H]2[C@H]3CCC4=CC(=O)C=C[C@]4(C)[C@@]3(F)C(=O)C[C@@]21C`: the Potency was 1410 nM (active) in test [2] (parasite line A); 2240 nM (active) in test [2] (parasite line B); 2510 nM (active) in test [3]; 2510 nM (active) in test [4]; 2820 nM (active) in test [5]; 3160 nM (active) in test [6].

With `CC1(C)S[C@@H]2[C@H](NC(=O)[C@@H](NC(=O)N3CCNC3=O)c3ccccc3)C(=O)N2[C@H]1C(=O)O`, the activity, negative = inhibition was 9.18% (inactive) in test [2] (setting [10]) and -0.988% (inactive) in test [2] (setting [11]). In addition, the Potency entry in test [3], in test [4], in test [5] and in test [6] was “inactive” throughout.

Regarding `O=C(COc1ccc(Cl)cc1)OCCNC12CC3CC(CC(C3)C1)C2`, the values for the activity, negative = inhibition in test [2] (setting [8]) and in test [2] (setting [9]) were 9.51% (inactive) and 10.7% (inactive), respectively. Further, the Potency entry in test [3], in test [4], in test [5] and in test [6] was “inactive” throughout.

For `CC(C(=O)O)c1ccc(N2Cc3ccccc3C2=O)cc1` (stereo not given), the activity, negative = inhibition in test [2] (setting [8]) is 8.3% (inactive); in test [2] (setting [9]), 10.3% (inactive). For the same molecule, the Potency result in test [3], in test [4], in test [5] and in test [6] was “inactive” each time.

As for `CN=C(NC#N)Nc1ccc(C2=NNC(=O)C[C@@H]2C)cc1`, the activity, negative = inhibition in test [2] (setting [8]) is 13.8% (inactive); in test [2] (setting [9]), 8.03% (inactive). Further, the Potency result in test [3], in test [4], in test [5] and in test [6] was “inactive” throughout.

Regarding `Nc1ncnc2c1ncn2[C@@H]1O[C@H](COP(=O)(O)OP(=O)(O)OP(=O)(O)O)[C@@H](O)[C@H]1O`, the activity, negative = inhibition was 19.4% (inactive) in test [2] (setting [8]) and 9.47% (inactive) in test [2] (setting [9]). The Potency entry in test [3], in test [4], in test [5] and in test [6] was “inactive” in each case.

`Cc1ccccc1OCC(O)CNCCOc1ccc(C(N)=O)cc1` (stereo not given): the activity, negative = inhibition in test [2] (setting [8]) is 11.2% (inactive); in test [2] (setting [9]) it was 8.46% (inactive). The Potency result in test [3], in test [4], in test [5] and in test [6] was “inactive” throughout.

Take `Nc1c(Br)cc(Br)cc1CNC1CCC(O)CC1` (stereo not given): the activity, negative = inhibition in test [2] (setting [8]) was 8.81% (inactive); in test [2] (setting [9]), -8.99% (inactive). Further, the Potency result in test [3], in test [4], in test [5] and in test [6] was “inactive” each time.

On to `Cc1cc(C(=O)NNCc2ccccc2)no1`, for which the activity, negative = inhibition in test [2] (setting [10]) was 2.34% (inactive); in test [2] (setting [11]), -1.58% (inactive). Besides, the Potency entry in test [3], in test [4], in test [5] and in test [6] was “inactive” in each case.

On to `CCCCCC(CC)COC(=O)CC(C(=O)OCC(CC)CCCC)S(=O)(=O)O` (stereo not given), for which the values for the activity, negative = inhibition in test [2] (setting [8]) and in test [2] (setting [9]) were 7.28% (inactive) and 3.54% (inactive), respectively. In addition, the Potency entry in test [3], in test [4], in test [5] and in test [6] was “inactive” throughout.
